# The supplement of paper PMC12282887
# ± gives the standard deviation of the averaged measurements.
# Columns and labels:
# Assay in all cases: promoter activity interaction Z-score (Lux/OD deviation from empty-vector control); higher = stronger promoter induction by the compound
# [1] = test system: E. coli BW25113 acrABp lux reporter
# Procedure, shortened: (§1)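 Low-copy luxCDABE promoter reporters were carried by E. coli BW25113, either wild type or lacking one of three genes, grown in 40 µl LB Lennox in 384-well plates at 37°C. Each compound was run at four 1:2 dilutions in biological duplicates, with OD600 and luminescence read every 30 min for 12 h. Integration used 0–8 h for wild type and 1–9 h for deletion strains, and wells under 10% of the median growth value were removed. Luminescence normalised to growth was fitted against a control, and the Z-transformed residual is the score.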
# [2] = test system: E. coli BW25113 marRABp lux reporter
# Procedure, shortened: as §1
# [3] = test system: E. coli BW25113 micFp lux reporter
# Procedure, shortened: as §1
# [4] = test system: E. coli BW25113 ompFp lux reporter
# Procedure, shortened: as §1
# [5] = test system: E. coli BW25113 robp lux reporter
# Procedure, shortened: as §1
# [6] = test system: E. coli BW25113 soxSp lux reporter
# Procedure, shortened: as §1
# [7] = test system: E. coli BW25113 tolCp lux reporter
# Procedure, shortened: as §1
# [8] = 3.1 µg/ml, genetic background: wild type
# [9] = 3.1 µg/ml, genetic background: ΔmarA
# [10] = 3.1 µg/ml, genetic background: Δrob
# [11] = 3.1 µg/ml, genetic background: ΔsoxS
# [12] = 6.1 µg/ml, genetic background: wild type
# [13] = 6.1 µg/ml, genetic background: ΔmarA
# [14] = 6.1 µg/ml, genetic background: Δrob
# [15] = 6.1 µg/ml, genetic background: ΔsoxS
# [16] = 12.2 µg/ml, genetic background: wild type
# [17] = 12.2 µg/ml, genetic background: ΔmarA
# [18] = 12.2 µg/ml, genetic background: Δrob
# [19] = 12.2 µg/ml, genetic background: ΔsoxS
# [20] = 24.5 µg/ml, genetic background: wild type
# [21] = 24.5 µg/ml, genetic background: Δrob
# [22] = 24.5 µg/ml, genetic background: ΔsoxS
# [23] = 24.5 µg/ml, genetic background: ΔmarA
structure (smiles),measurement,setting,value
COc1ccc(C[C@H](N)C(=O)N[C@H]2[C@@H](O)[C@H](n3cnc4c(N(C)C)ncnc43)O[C@@H]2CO)cc1 [Puromycin],promoter activity interaction Z-score,[1]; [8],-0.169 ± 0.22
same,promoter activity interaction Z-score,[1]; [9],0.738 ± 0.17
same,promoter activity interaction Z-score,[1]; [10],0.211 ± 0.055
same,promoter activity interaction Z-score,[1]; [11],0.2622 ± 0.0026
same,promoter activity interaction Z-score,[1]; [12],-0.104 ± 0.052
same,promoter activity interaction Z-score,[1]; [13],0.582 ± 0.0062
same,promoter activity interaction Z-score,[1]; [14],0.153 ± 0.24
same,promoter activity interaction Z-score,[1]; [15],0.199 ± 0.57
same,promoter activity interaction Z-score,[1]; [16],-0.0259 ± 0.33
same,promoter activity interaction Z-score,[1]; [17],-0.302 ± 0.48
same,promoter activity interaction Z-score,[1]; [18],0.308 ± 0.44
same,promoter activity interaction Z-score,[1]; [19],0.649 ± 0.26
same,promoter activity interaction Z-score,[1]; [20],3.35 ± 1.5
same,promoter activity interaction Z-score,[1]; [21],3.54
same,promoter activity interaction Z-score,[1]; [22],0.855
same,promoter activity interaction Z-score,[2]; [8],0.00293 ± 0.13
same,promoter activity interaction Z-score,[2]; [9],0.189 ± 0.15
same,promoter activity interaction Z-score,[2]; [10],0.309 ± 0.18
same,promoter activity interaction Z-score,[2]; [11],0.0658 ± 0.096
same,promoter activity interaction Z-score,[2]; [12],0.213 ± 0.31
same,promoter activity interaction Z-score,[2]; [13],0.623 ± 0.33
same,promoter activity interaction Z-score,[2]; [14],0.273 ± 0.14
same,promoter activity interaction Z-score,[2]; [15],0.534 ± 0.15
same,promoter activity interaction Z-score,[2]; [16],0.362 ± 0.15
same,promoter activity interaction Z-score,[2]; [17],0.61 ± 0.46
same,promoter activity interaction Z-score,[2]; [18],0.305 ± 0.046
same,promoter activity interaction Z-score,[2]; [19],0.522 ± 0.076
same,promoter activity interaction Z-score,[2]; [20],1.38 ± 0.23
same,promoter activity interaction Z-score,[2]; [21],2.58
same,promoter activity interaction Z-score,[3]; [8],0.0526 ± 0.12
same,promoter activity interaction Z-score,[3]; [9],0.103 ± 0.069
same,promoter activity interaction Z-score,[3]; [10],0.103 ± 0.15
same,promoter activity interaction Z-score,[3]; [11],0.0839 ± 0.0077
same,promoter activity interaction Z-score,[3]; [12],0.357 ± 0.041
same,promoter activity interaction Z-score,[3]; [13],0.0213 ± 0.081
same,promoter activity interaction Z-score,[3]; [14],0.102 ± 0.074
same,promoter activity interaction Z-score,[3]; [15],0.145 ± 0.035
same,promoter activity interaction Z-score,[3]; [16],0.699 ± 0.21
same,promoter activity interaction Z-score,[3]; [17],-0.00373 ± 0.096
same,promoter activity interaction Z-score,[3]; [18],0.459 ± 0.3
same,promoter activity interaction Z-score,[3]; [19],0.738 ± 0.034
same,promoter activity interaction Z-score,[3]; [20],1.71 ± 0.31
same,promoter activity interaction Z-score,[3]; [23],-0.484
same,promoter activity interaction Z-score,[3]; [21],0.834 ± 0.41
same,promoter activity interaction Z-score,[3]; [22],1.39 ± 0.35
same,promoter activity interaction Z-score,[4]; [8],0.322 ± 0.085
same,promoter activity interaction Z-score,[4]; [9],1.17 ± 0.67
same,promoter activity interaction Z-score,[4]; [10],0.656 ± 0.1
same,promoter activity interaction Z-score,[4]; [11],0.816 ± 0.3
same,promoter activity interaction Z-score,[4]; [12],0.855 ± 0.35
same,promoter activity interaction Z-score,[4]; [13],1.33 ± 0.85
same,promoter activity interaction Z-score,[4]; [14],0.692 ± 0.034
same,promoter activity interaction Z-score,[4]; [15],0.84 ± 0.13
same,promoter activity interaction Z-score,[4]; [16],0.351 ± 0.31
same,promoter activity interaction Z-score,[4]; [17],0.942 ± 0.49
same,promoter activity interaction Z-score,[4]; [18],0.448 ± 0.37
same,promoter activity interaction Z-score,[4]; [19],1.03 ± 0.34
same,promoter activity interaction Z-score,[4]; [20],0.599 ± 1.4
same,promoter activity interaction Z-score,[5]; [8],0.0602 ± 0.017
same,promoter activity interaction Z-score,[5]; [9],0.523 ± 0.036
same,promoter activity interaction Z-score,[5]; [10],0.5595 ± 0.0042
same,promoter activity interaction Z-score,[5]; [11],-0.174 ± 0.69
same,promoter activity interaction Z-score,[5]; [12],0.596 ± 0.45
same,promoter activity interaction Z-score,[5]; [13],0.0157 ± 0.15
same,promoter activity interaction Z-score,[5]; [14],0.269 ± 0.22
same,promoter activity interaction Z-score,[5]; [15],0.279 ± 0.33
same,promoter activity interaction Z-score,[5]; [16],-0.231 ± 0.16
same,promoter activity interaction Z-score,[5]; [17],0.0377 ± 0.16
same,promoter activity interaction Z-score,[5]; [18],-0.211 ± 0.45
same,promoter activity interaction Z-score,[5]; [19],0.0544 ± 0.43
same,promoter activity interaction Z-score,[5]; [20],-0.191
same,promoter activity interaction Z-score,[5]; [23],-0.499
same,promoter activity interaction Z-score,[6]; [8],-0.228 ± 0.044
same,promoter activity interaction Z-score,[6]; [9],-0.0397 ± 0.09
same,promoter activity interaction Z-score,[6]; [10],0.102 ± 0.24
same,promoter activity interaction Z-score,[6]; [11],0.373 ± 0.73
same,promoter activity interaction Z-score,[6]; [12],-0.0604 ± 0.21
same,promoter activity interaction Z-score,[6]; [13],0.0219 ± 0.021
same,promoter activity interaction Z-score,[6]; [14],-0.144 ± 0.099
same,promoter activity interaction Z-score,[6]; [15],0.298 ± 0.46
same,promoter activity interaction Z-score,[6]; [16],0.0076 ± 0.14
same,promoter activity interaction Z-score,[6]; [17],0.0786 ± 0.15
same,promoter activity interaction Z-score,[6]; [18],0.00948 ± 0.09
same,promoter activity interaction Z-score,[6]; [19],0.315 ± 0.021
same,promoter activity interaction Z-score,[6]; [20],-0.0601 ± 0.063
same,promoter activity interaction Z-score,[6]; [23],-0.197 ± 0.049
same,promoter activity interaction Z-score,[6]; [21],-0.131 ± 0.33
same,promoter activity interaction Z-score,[6]; [22],0.525 ± 0.4
same,promoter activity interaction Z-score,[7]; [8],-0.726 ± 1
same,promoter activity interaction Z-score,[7]; [9],-0.59 ± 0.65
same,promoter activity interaction Z-score,[7]; [10],-0.281 ± 0.23
same,promoter activity interaction Z-score,[7]; [11],0.126 ± 0.63
same,promoter activity interaction Z-score,[7]; [12],-0.252 ± 0.51
same,promoter activity interaction Z-score,[7]; [13],-0.611 ± 0.2
same,promoter activity interaction Z-score,[7]; [14],-0.785 ± 0.27
same,promoter activity interaction Z-score,[7]; [15],-0.165 ± 0.34
same,promoter activity interaction Z-score,[7]; [16],-0.285 ± 0.69
same,promoter activity interaction Z-score,[7]; [17],0.412 ± 0.11
same,promoter activity interaction Z-score,[7]; [18],-0.374 ± 0.33
same,promoter activity interaction Z-score,[7]; [19],-0.186 ± 0.2
same,promoter activity interaction Z-score,[7]; [20],1.04 ± 0.64
same,promoter activity interaction Z-score,[7]; [23],1.74
same,promoter activity interaction Z-score,[7]; [21],-0.0754 ± 0.73
same,promoter activity interaction Z-score,[7]; [22],0.227 ± 0.79
